SMILES strings stand for the structures. The source made the active and inactive calls. How the source made its calls: active means hit-call score of the fitted dose curve at least 0.9, where 1 is the maximum; inactive means score below 0.9.

Sequence of human PRAK CAMK Kinase, MAPKAPK5 (gene 8550) (Q8IW41 whole entry, looked up): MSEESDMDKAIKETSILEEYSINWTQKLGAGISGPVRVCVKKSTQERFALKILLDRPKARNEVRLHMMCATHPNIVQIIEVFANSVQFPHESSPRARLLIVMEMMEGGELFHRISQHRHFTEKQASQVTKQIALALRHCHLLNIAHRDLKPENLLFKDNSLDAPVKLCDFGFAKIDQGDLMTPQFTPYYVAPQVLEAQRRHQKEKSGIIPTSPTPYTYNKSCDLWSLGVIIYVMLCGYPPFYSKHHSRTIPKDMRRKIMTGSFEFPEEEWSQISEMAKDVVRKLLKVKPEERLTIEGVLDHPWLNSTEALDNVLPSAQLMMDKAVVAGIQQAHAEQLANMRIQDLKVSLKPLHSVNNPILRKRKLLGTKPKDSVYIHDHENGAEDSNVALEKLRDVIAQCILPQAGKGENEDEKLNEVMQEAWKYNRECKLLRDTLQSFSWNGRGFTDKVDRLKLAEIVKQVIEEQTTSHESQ

The assay addresses human PRAK CAMK Kinase, MAPKAPK5 (gene 8550) (UniProt Q8IW41). Briefly: ERF_TW_ENZ_hMAPKAPK5: Eurofins (ERF) Enzymatic Radiometric [10 uM ATP] LeadHunter Assay for human PRAK CAMK Kinase. As to the method: ERF_TW_ENZ_hMAPKAPK5 is a biochemical, single-readout assay that uses extracted gene-proteins in a cell-free assay. Measurements were taken 0.5 hour after chemical dosing in a 96-well plate. See PRAK Human CAMK Kinase Enzymatic Radiometric Assay [10 uM ATP], Panlabs.ERF_TW_ENZ_hMAPKAPK5 is an assay component calculated from the ERF_TW_ENZ_hMAPKAPK5 assay. It is designed to measure enzyme activity using a type of enzyme reporter as detected by scintillation counting with radiometry technology.Data from the assay component ERF_TW_ENZ_hMAPKAPK5 was analyzed at the assay endpoint, ERF_TW_ENZ_hMAPKAPK5, in the positive analysis fitting direction relative to DMSO as the negative control and baseline of activity. Using a type of enzyme reporter, loss-of-signal activity can be used to understand changes in enzymatic activity as they relate to gene MAPKAPK5. To generalize the intended target to other relatable targets, this assay endpoint is annotated to the kinase intended target family, where the subfamily is serine/threonine kinase.
Human recombinant protein kinase PRAK expressed in insect Sf21 cells is used. Test compound is preincubated with 0.44 U/ml enzyme in modified MOPS buffer pH 7.2 for 15 minutes at 37C. […] An aliquot is removed and counted to determine the amount of [32P]PRAK substrate. […]
In general, AC50 refers to the midpoint of the concentration-response curve, whichever way the signal moves. Take `O=C(/C=C/c1ccc(O)cc1)CC(=O)/C=C/c1ccc(O)cc1`: the AC50 was 1.02 µM (active).

These data come from PubChem BioAssay AID2284104 (EPA ToxCast).
